Measured values from PubChem BioAssay (NCATS).
A number with no mark means an inactive call. Results filed as inconclusive are left out. The source made the active and inactive calls. The call rests on the fitted dose curve; in most records, active means well fitted curve in the direction sought with a large enough effect; inconclusive means small, poorly fitted or top-dose-only effect, or another doubt; inactive means no such curve, though single readings can be large; an effect the other way counts as inactive or inconclusive.

Molecular target: Cytochrome P450 2D6 (Homo sapiens) (UniProt P10635)
Sequence (P10635 whole entry, looked up): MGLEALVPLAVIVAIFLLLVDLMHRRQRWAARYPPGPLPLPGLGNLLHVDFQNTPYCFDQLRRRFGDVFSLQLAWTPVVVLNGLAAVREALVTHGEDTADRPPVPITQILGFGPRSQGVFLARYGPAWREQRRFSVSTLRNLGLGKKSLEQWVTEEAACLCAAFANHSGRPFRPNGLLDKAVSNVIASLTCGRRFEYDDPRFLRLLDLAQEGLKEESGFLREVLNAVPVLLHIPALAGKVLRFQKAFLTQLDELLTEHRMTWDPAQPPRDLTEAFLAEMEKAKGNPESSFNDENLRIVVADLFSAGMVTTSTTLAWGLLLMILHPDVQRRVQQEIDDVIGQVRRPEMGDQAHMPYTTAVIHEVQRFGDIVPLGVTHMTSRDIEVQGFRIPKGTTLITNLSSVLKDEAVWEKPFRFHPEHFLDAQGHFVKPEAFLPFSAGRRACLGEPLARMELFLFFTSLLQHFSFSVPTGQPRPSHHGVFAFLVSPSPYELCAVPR
Assay: qHTS Assay for Inhibitors and Substrates of Cytochrome P450 2D6 (AID 891);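 further: luciferin methyl ether substrate demethylated by CYP2D6 with NADPH regeneration; on the % scale 0 is the no-effect control and ±100 the full control effect; nearly all actives have a fitted effect of over 60% in size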
Details: recombinant CYP2D6, luciferin-ME EGE luminescence; series mostly up to 57.1 µM
Method in brief: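 Luminescent read-out of luciferin formed by 5 nM human CYP2D6 demethylating 30 uM Luciferin-ME EGE (Km level) over 60 min at room temperature after NADPH regeneration addition. Data normalized to full inhibition by 1.43 uM quinidine.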

Row | Compound | outcome | activity change, negative = inhibition
1 | CC(=O)C1=C(O)C=C2Oc3c(C(C)=O)c(O)c(C)c(O)c3[C@]2(C)C1=O | inactive | 
2 | COc1ccc2[nH]c(=O)c3c(c2c1)OC(C)(C)C=C3 | inactive | 
3 | NCCCC(=O)O | inactive | 
4 | COC1=CC(=O)C[C@@H](C)[C@@]12Oc1c(Cl)c(OC)cc(OC)c1C2=O | inactive | 
5 | O=C(O)c1cc2ccccc2c(Cc2c(O)c(C(=O)O)cc3ccccc23)c1O |  | 6.29% [at 11.4 µM]

Molecular target: Cytochrome P450 2C19 (Homo sapiens) (UniProt P33261)
Sequence (P33261 whole entry, looked up): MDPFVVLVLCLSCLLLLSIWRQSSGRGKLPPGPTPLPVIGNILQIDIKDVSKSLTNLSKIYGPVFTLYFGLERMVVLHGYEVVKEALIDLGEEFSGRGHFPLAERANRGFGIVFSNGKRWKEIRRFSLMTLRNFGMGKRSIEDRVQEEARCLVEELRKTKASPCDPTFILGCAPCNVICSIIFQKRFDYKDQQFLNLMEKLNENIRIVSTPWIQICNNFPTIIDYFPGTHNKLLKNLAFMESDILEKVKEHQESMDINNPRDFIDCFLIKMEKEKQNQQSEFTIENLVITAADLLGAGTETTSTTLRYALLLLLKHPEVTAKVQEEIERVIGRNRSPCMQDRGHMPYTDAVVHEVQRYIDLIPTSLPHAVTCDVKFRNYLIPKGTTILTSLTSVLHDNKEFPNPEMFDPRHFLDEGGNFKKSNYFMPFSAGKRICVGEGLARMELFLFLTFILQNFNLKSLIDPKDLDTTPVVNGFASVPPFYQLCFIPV
Assay: qHTS Assay for Inhibitors and Substrates of Cytochrome P450 2C19 (AID 899); further: on the % scale 0 is the no-effect control and ±100 the full control effect; nearly all actives have a fitted effect of over 60% in size
Details: recombinant CYP2C19, luciferin-H EGE luminescence; series mostly up to 57.1 µM
Method in brief: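 Human CYP2C19 (5nM) with Luciferin-H EGE at 10uM (its KM) in 50mM KPO4 was preincubated with compound for 10 min at 37C. NADPH regeneration started a 60 min 37C reaction. Luciferin was read by luminescence, normalized to 57uM ketoconazole.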

Row | Compound | outcome | activity, negative = inhibition
6 | NCCCC(=O)O | inactive | 
7 | COC1=CC(=O)C[C@@H](C)[C@@]12Oc1c(Cl)c(OC)cc(OC)c1C2=O | inactive | 
8 | O=C(O)c1cc2ccccc2c(Cc2c(O)c(C(=O)O)cc3ccccc23)c1O |  | 1.36% [at 11.4 µM]

Tested on: not listed separately
Assay: Confirmation and Secondary Assay for Modulators of Hemoglobin Beta Chain Splicing at IVS2 654 locus (AID 910);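 further: per-well total GFP intensity by laser scanning cytometry after 2-day treatment; % of control where 0% means no effect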
Details: HeLa EGFP-654 splicing reporter, GFP fluorescence, 48 h; series mostly up to 46.1 µM
Method in brief: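 HeLa cells stably carrying EGFP interrupted by mutant beta-globin IVS2-654 intron (CMV-driven) were treated with compound for 2 days at 37C; corrected splicing was scored as total peak GFP intensity per well (488 nm excitation, 500-520 nm emission).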

Row | Compound | outcome
9 | CCCCCCCCCCCCCCCC(=O)OC/C=C(C)/C=C/C=C(C)/C=C/C1=C(C)CCCC1(C)C | inactive
10 | O=C(O)CC(O)(CC(=O)O)C(=O)O | inactive
11 | NCCCC(=O)O | inactive
12 | C1CNCCN1 | inactive

Tested on: not listed separately
Assay: Cell Viability - LYMP2-001 (AID 921);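 further: cells exposed to compound for 24 h at 37 °C; 0% = DMSO only and full inhibition = tetraoctylammonium bromide control wells; nearly all actives have a fitted effect of over 70% in size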
Details: LYMP2-001 lymphoblastoid cell viability; series mostly up to 92.2 µM
Method in brief: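 CellTiter-Glo luminescence (intracellular ATP) after 24 hr compound exposure at 37 C, 2500 lymphoblastoid cells/well in complete medium. AC50 fitted with standard Hill equation; tetraoctylammonium bromide positive control.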

Row | Compound | outcome
13 | COC(C)=O | inactive
14 | O=C(O)CC(O)(CC(=O)O)C(=O)O | inactive
15 | C=Cc1ccccc1 | inactive
16 | CCCCCCCCCC(=O)O | inactive
17 | CN(C)Cc1ccccc1 | inactive

Tested on: not listed separately
Assay: Confirmation and Secondary Assay for Modulators of Hemoglobin Beta Chain Splicing at IVS2 705 locus (AID 930);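 further: HeLa cells stably expressing the EGFP-705 splicing reporter; GFP fluorescence per well restored by corrected splicing of the IVS2-705 intron in EGFP; % of control where 0% means no effect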
Details: HeLa EGFP-705 splicing reporter, GFP fluorescence, 48 h; series mostly up to 46.1 µM
Method in brief: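 Secondary splice-site specificity test uses HeLa expressing CMV-driven EGFP interrupted by IVS2-705; cells were treated 2 days at 37C with 500 nM antisense PNA as positive control.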

Row | Compound | outcome
18 | CCCCCCCCCCCCCCCC(=O)OC/C=C(C)/C=C/C=C(C)/C=C/C1=C(C)CCCC1(C)C | inactive
19 | O=C(O)CC(O)(CC(=O)O)C(=O)O | inactive
20 | NCCCC(=O)O | inactive
21 | C1CNCCN1 | inactive

Molecular target: Pyruvate kinase (Leishmania mexicana) (UniProt Q27686)
Sequence (Q27686 2-499 E452W): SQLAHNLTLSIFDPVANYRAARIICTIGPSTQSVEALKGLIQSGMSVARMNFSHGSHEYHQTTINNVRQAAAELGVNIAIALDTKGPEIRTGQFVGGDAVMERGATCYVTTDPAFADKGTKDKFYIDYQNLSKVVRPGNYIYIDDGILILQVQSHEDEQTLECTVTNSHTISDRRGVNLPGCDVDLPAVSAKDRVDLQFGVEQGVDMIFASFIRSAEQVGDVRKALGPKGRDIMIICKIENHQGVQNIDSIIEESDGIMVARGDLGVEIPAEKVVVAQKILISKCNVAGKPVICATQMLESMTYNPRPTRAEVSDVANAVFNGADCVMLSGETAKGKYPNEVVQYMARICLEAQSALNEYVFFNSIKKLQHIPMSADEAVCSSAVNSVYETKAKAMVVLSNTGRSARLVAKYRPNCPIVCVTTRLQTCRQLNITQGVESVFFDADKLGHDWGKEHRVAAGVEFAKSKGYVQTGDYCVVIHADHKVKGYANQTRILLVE
Assay: qHTS Validation Assay for Inhibitors of Leishmania Mexicana Pyruvate Kinase (AID 945);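 further: 0% = DMSO only neutral control wells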
Details: purified L. mexicana pyruvate kinase, enzyme activity, E451W mutant enzyme; series mostly up to 57.5 µM
Method in brief: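 Read-out: luminescence from PKLight stop/detection reagent, data normalized to DMSO. Reaction: 0.2 nM E451W LmPYK, 0.5 mM PEP, 0.1 mM ADP, pH 7.2, 1 h room temperature.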

Row | Compound | outcome
22 | CN[C@H]1CC[C@@H](c2ccc(Cl)c(Cl)c2)c2ccccc21 | inactive
23 | Cc1ccc(OC[C@H](O)[C@H](C)NC(C)C)c2c1CCC2 | inactive
24 | NCCCC(=O)O | inactive

Tested on: not listed separately
Assay: MultiTox-Fluor Cytotoxicity Assay - LYMP1-001 - Dead Cells (AID 946);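 further: cells exposed to compound for 16 h; 0% = DMSO and 100% = tetraoctylammonium bromide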
Details: LYMP1-001 lymphoblastoid cells, dead-cell protease fluorescence; series mostly up to 92.2 µM
Method in brief: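 AC50 from Hill fit of concentration-response; data normalized to DMSO (basal) and 15 uM tetraoctylammonium bromide (100%). LYMP1-001 lymphoblastoid cells, 2500/well, 16 hr compound at 37 C; dead-cell protease fluorescence, Ex/Em 485/520.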

Row | Compound | outcome
25 | COC(C)=O | inactive
26 | O=C(O)CC(O)(CC(=O)O)C(=O)O | inactive
27 | C=Cc1ccccc1 | inactive
28 | CCCCCCCCCC(=O)O | inactive
29 | CN(C)Cc1ccccc1 | inactive
